TGFb inhibitor: qHTS for Inhibitors of TGF-b | 410,000 tested, 1.2% active | AID 588855, 2011 | Potency, µM (doses to about 46.1 µM), for inactives: at the highest dose activity, negative = inhibition, hits mostly inhibitors | HepG2 CAGA-GFP TGF-b/SMAD3 reporter, GFP fluorescence, 18 h; TGF-beta stimulated, 500 pg/mL final; further: potency means the concentration at half of the fitted maximal effect; on the % scale 0 is the no-effect control and ±100 the full control effect; nearly all actives have a fitted effect of over 65% in size
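Per well, imaged GFP fluorescence of HEPG2 CAGA-GFP cells gives the signal; cells get compound, then TGF-beta (500 pg/mL final), 18 h at 37 degrees C; %Activity versus -TGF-beta and +DMSO controls.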
TDP1 cell noCPT: qHTS for Inhibitors of human tyrosyl-DNA phosphodiesterase 1 (TDP1): qHTS in cells in absence of CPT. 420,000 tested, 15% active. DT40 Tdp1-/- hTDP1 cells, no CPT, ATP luminescence, 48 h. Potency, µM (titrated, usually from 46.2 µM), inactives show at the highest dose activity change, negative = growth inhibition, hits mostly inhibitors. AID 686978, 2013; further: potency means the concentration at half of the fitted maximal effect; on the % scale 0 is the no-effect control and ±100 the full control effect; nearly all actives have a fitted effect of over 55% in size
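Camptothecin absent (DMSO only). Human TDP1-complemented DT40 knockout cells, 400 cells/well, 37 °C for minimum 48 hr; ATP measured via CellTiter-Glo, 30 min dark incubation, luminescence.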
HepG2 tox: qHTS for Inhibitors of TGF-b: Cytotox Counterscreen; AID 588856, 2011; HepG2 CAGA-GFP viability, ATP luminescence, 18 h; 410,000 tested, 0.76% active; Potency, µM (top dose mostly 46.1 µM), without a hit: top-dose activity change, negative = cytotoxicity, usual class: cytotoxic; further: potency means the concentration at half of the fitted maximal effect
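HepG2 CAGA-GFP cells (1000/well, DMEM with 1% FBS) received compound, then TGF-beta at 500 pg/mL final, and were incubated 18 hours at 37 degrees C. Viability was read by CellTiter-Glo luminescence. Media-only wells were set as complete cell-killing and DMSO as no toxicity.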
DT40 TDP1 CPT: qHTS for Inhibitors of human tyrosyl-DNA phosphodiesterase 1 (TDP1): qHTS in cells in presence of CPT. 420,000 tested, 12% active. Potency, µM (titrated, usually from 46.2 µM), for inactives: at the top dose activity change, negative = growth inhibition, usual class: inhibitors. chicken DT40 Tdp1-/-;hTDP1 cells + 20 nM CPT, ATP luminescence, 48 h; further: potency means the concentration at half of the fitted maximal effect; on the % scale 0 is the no-effect control and ±100 the full control effect; nearly all actives have a fitted effect of over 55% in size
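Cell growth measured by CellTiter-Glo luminescence after a minimum 48 h, 37 C compound exposure with 20 nM CPT in Tdp1-knockout DT40 cells stably expressing hTDP1, seeded 400/well; qHTS titration format.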
IL-1B inflam inh: qHTS for Inhibitors of Inflammasome Signaling: IL-1-beta AlphaLISA Primary Screen; THP-1 LPS/ATP IL-1B secretion, AlphaLISA, 16 h; active compounds read low; activity change, % at 57.5 µM; 360,000 tested, 4.7% active; in the data active means activity change below about -50%; inconclusive means mostly about -30% to -49%; further: on the % scale 0 is the no-effect control and ±100 the full control effect
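THP-1 cells pretreated 1 hr with compounds (up to 57.5 uM final), then stimulated with LPS (250 ng/mL final) plus ATP (1.25 mM final); secreted IL-1B measured by AlphaLISA after 16 hr, decreased signal indicating inhibition.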
S-ASM inh: Inhibitors of Secretory Acid Sphingomyelinase (S-ASM): qHTS | placental ASM, HMU-PC fluorogenic substrate, 60 min | Potency, µM (series often up to 57.5 µM), for inactives: at the top dose activity change, negative = inhibition, actives largely listed as inhibitors | 340,000 tested, 0.006% active | AID 504937, 2011; further: potency means the concentration at half of the fitted maximal effect
Target sequence (P17405 47-631 limits assumed): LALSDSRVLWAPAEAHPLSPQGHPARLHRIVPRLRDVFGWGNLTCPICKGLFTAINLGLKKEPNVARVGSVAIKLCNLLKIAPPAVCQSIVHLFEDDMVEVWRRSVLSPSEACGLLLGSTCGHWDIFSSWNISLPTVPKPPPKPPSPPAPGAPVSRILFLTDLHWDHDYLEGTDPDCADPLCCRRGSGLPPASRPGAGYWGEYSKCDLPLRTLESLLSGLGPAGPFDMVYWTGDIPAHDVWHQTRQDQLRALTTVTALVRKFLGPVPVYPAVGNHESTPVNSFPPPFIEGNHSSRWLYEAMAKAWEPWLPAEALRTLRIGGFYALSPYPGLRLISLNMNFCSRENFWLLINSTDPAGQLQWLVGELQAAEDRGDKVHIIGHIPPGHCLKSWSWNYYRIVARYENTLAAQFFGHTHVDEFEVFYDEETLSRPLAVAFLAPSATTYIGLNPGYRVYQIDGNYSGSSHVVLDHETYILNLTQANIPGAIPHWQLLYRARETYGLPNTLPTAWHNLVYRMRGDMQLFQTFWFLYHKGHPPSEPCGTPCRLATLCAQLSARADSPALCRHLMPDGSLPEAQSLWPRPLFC
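Fluorogenic HMU-PC substrate (9 uM final) is turned over by placental ASM in 60 min at 37 C after a 10 min compound preincubation. Reaction ended by alkaline stop (pH 10), with fluorescence read at 386/447 nm.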
* hit, by the source's call; ? = inconclusive; nt = no result shown. Only some compounds are listed: those with a hit (about 19% of all), similar ones and a draw of the others. Unless noted, the call rests on the fitted dose curve; in most records, active means well fitted curve in the direction sought with a large enough effect; inconclusive means small, poorly fitted or top-dose-only effect, or another doubt; inactive means no such curve, though single readings can be large; an effect the other way counts as inactive or inconclusive.

SMILES	TGFb inhibitor	TDP1 cell noCPT	HepG2 tox	DT40 TDP1 CPT	IL-1B inflam inh	S-ASM inh
Cc1cc(N2CCN(C)CC2)nc2ccc(NC(=S)N3CCN(c4cccc(Cl)c4)CC3)cc12	0%	2.6µM*	5%	1.8µM*	19	111%
Cc1c(C(=O)N2CCCCCC2)c(S(=O)(=O)Nc2cccc(C#N)c2)c(C)n1C	-35%	-27%	-11%	-23%	nt	nt
CCOC(=O)CSc1nc2sc3c(c2c(=O)n1Cc1ccccc1)CC(C)CC3 (stereo not drawn)	0%	12µM*	0%	?	nt	nt
COc1ccc(C2=Nc3cccc4cccc(c34)N2)cc1	-17%	16µM*	-15%	?	17	-2%
CN(C)c1nc(N)c2ncc(=S)[nH]c2n1	-9%	-18%	-40%	0%	-65*	57%
O=C(COC(=O)c1ccc([N+](=O)[O-])o1)NCCCc1ccccc1	?	-4%	-36%	-11%	-16	6%
CS(=O)(=O)Nc1cccc(NC(=O)c2cccc3c(-c4ccc(F)c(F)c4)coc23)c1	-37%	?	-21%	15µM*	?	nt
O=C(COC(=O)/C=C/c1cccs1)NC(c1ccccc1)c1ccccc1	6%	?	11%	?	11	6%
C/C(CCc1ccc2c(c1)OCO2)=N\NC(=O)c1ccc(C)cc1C	-10%	2.9µM*	-25%	1%	-10	3%
CCOC(=O)C1CCN(C(=O)C2CCN(C3=NS(=O)(=O)C(c4ccc(C)c(C)c4)=C3C)CC2)CC1	?	?	-32%	16µM*	nt	nt
COc1ccc(C)cc1NC(=O)CCn1nc(C)cc1C	0%	?	9%	-27%	nt	nt
O=C(CSc1nnc(C2CC2)n1CC1CCCO1)Nc1cccc(Cl)c1 (stereo not drawn)	2%	-10%	1%	-8%	10	1%
Cc1ccc(Nc2nc3ccccc3c(=O)s2)cc1C	-37%	12µM*	-21%	16µM*	0	1%
Cc1cccc(Sc2c([N+](=O)[O-])ncn2C)c1	12%	23µM*	-27%	?	-20	3%
COc1cc(NC(=O)C(Cc2ccccc2)NS(=O)(=O)c2cccs2)cc(OC)c1 (stereo not drawn)	-10%	-28%	-16%	23µM*	nt	nt
Cc1ccc(-c2ccccc2NC(=O)C2C3C=CC(C3)C2C(=O)O)o1 (stereo not drawn)	-18%	-19%	-12%	-28%	4	4%
COC(=O)CC1CC2(C(=O)OC)c3[nH]c4ccccc4c3CCN2C1=O (stereo not drawn)	1%	1%	-22%	-4%	17	nt
N#Cc1sc(NCc2ccccn2)nc1Cl	10%	-6%	-6%	4%	2	4%
O=C(NC1CCCCC1)N1CCN(c2nc(-c3ccccc3)cs2)CC1	?	26µM*	-24%	?	-64*	-2%
Cc1coc2c(C)c3oc(=O)c(CCC(=O)N[C@H](C(=O)O)C(C)C)c(C)c3cc12	-11%	-13%	-2%	9%	-1	nt
CCOc1cccc(C2c3[nH]c4ccccc4c3CCN2C(=O)c2ccccc2F)c1 (stereo not drawn)	?	16µM*	-17%	?	nt	nt
COc1ccc(C(=O)CC(=O)c2ccc(C(C)(C)C)cc2)cc1	-3%	?	-8%	?	8	7%
COCCN1C(=O)N(c2cccc(C)c2)C(=O)C1CC(=O)Nc1ccc(OC)cc1 (stereo not drawn)	-10%	13%	-12%	-18%	0	0%
O=C(/C=C/c1ccccc1O)c1ccccc1	-7%	15µM*	-33%	21µM*	-54*	0%
COc1cccc(NC(=O)[C@H](C)NC(=O)N2CCn3c2nc2ccccc23)c1	-4%	5%	-1%	-14%	13	-4%
SMILES	TGFb inhibitor	TDP1 cell noCPT	HepG2 tox	DT40 TDP1 CPT	IL-1B inflam inh	S-ASM inh
CCN1C(=O)[C@@H]2[C@@H](c3ccc(SC4CCCCC4)c(OC)c3)N3CCCC[C@@]3(C(=O)OC)[C@@H]2C1=O	-23%	?	-28%	21µM*	?	-3%
COC(=O)CC1C(=O)NCCN1C(=S)NC(=O)c1sc2ccccc2c1Cl (stereo not drawn)	-5%	7%	4%	-7%	15	-1%
Cc1ccc(CC(C)(O)CC(C)(O)Cc2ccc(C)cc2)cc1 (stereo not drawn)	?	18µM*	-66%	21µM*	-3	nt
CN(C)Cc1csc(NC(=O)Nc2cccc(Cl)c2)n1	?	18µM*	-39%	26µM*	?	nt
CN(C)c1ccc(/C=C/C=C2/C=Cc3ccccc32)cc1	2%	?	-92%	?	nt	nt
CC(C)Cn1cc(NC(=O)NCc2ccccc2)c2ccccc2c1=O	-4%	?	-18%	?	nt	nt
CCN(CC)C(=O)c1[nH]cnc1C(=O)Nc1ccccc1	-25%	6%	-1%	-1%	10	8%
Cc1ccc(/C=c2/sc3n(c2=O)CCCN=3)o1	-4%	-18%	-3%	?	0	5%
N#CC1=C(N)Oc2n[nH]c(-c3cccs3)c2C1c1ccccc1C(=O)O (stereo not drawn)	7%	-13%	2%	19%	2	-6%
COc1ccc(-c2noc(-c3csc([C@@H]4C[C@H](O)[C@@H](CO)O4)n3)n2)cc1OC	1%	?	-10%	?	-17	nt
COc1ccc(C(=O)NC(=S)Nc2cccc(S(=O)(=O)N3CCOCC3)c2)cc1	0%	7.3µM*	-24%	5.8µM*	-4	-1%
CCCCCn1cc2c(c1-c1ccc(Br)cc1)c(=O)n(C)c(=O)n2C	?	21µM*	-23%	18µM*	nt	nt
COCCS(=O)(=O)N(Cc1ccc(Br)cc1)[C@@H](C)C(=O)OC	-16%	-27%	-18%	-17%	-10	1%

From PubChem BioAssay
